Source: the antibiotic and cytotoxicity screens of Wong et al. (2023)
In all, about 39,000 compounds went through this assay and about 3,300 (8.5%) were called active. What follows is part of a selection rich in actives, with near analogues and random picks from the rest.

Test system: HepG2
Test: cytotoxicity call (relative viability < 0.9)
Settings: 10 µM

SMILES	cytotoxicity call
COc1ccc(CN(C)C[C@@H]2OCCCC[C@@H](C)Oc3ccc(NC(=O)NC4CCCCC4)cc3C(=O)N([C@H](C)CO)C[C@H]2C)cc1	inactive
COc1ccc(NC(=O)Nc2ccc3c(c2)C(=O)N([C@@H](C)CO)C[C@H](C)[C@H](CN(C)Cc2ccccc2)OCCCC[C@H](C)O3)cc1	inactive
CO[C@H]1CN(C(=O)c2ccnnc2)[C@H]2COC[C@@H]12	inactive
Nc1ncnc2c1ncn2[C@H]1O[C@H](COP(=O)(O)O)[C@@H](O)[C@H]1O	inactive
COc1ccc(CN(C)C[C@H]2OCCCC[C@H](C)Oc3ccc(NS(=O)(=O)c4ccc(Cl)cc4)cc3C(=O)N([C@@H](C)CO)C[C@@H]2C)cc1	inactive
C[C@@H]1CCCCO[C@H](CN(C)C(=O)CCCN(C)C)[C@H](C)CN([C@@H](C)CO)C(=O)c2cc(NC(=O)Nc3ccc(C(F)(F)F)cc3)ccc2O1	inactive
C[C@@H]1CN([C@@H](C)CO)C(=O)c2cc(NC(=O)CCCCCC(=O)Nc3ccccc3N)ccc2O[C@@H]1CN(C)S(C)(=O)=O	inactive
Cc1ccc(S(=O)(=O)N(C)C[C@@H]2Oc3ccc(NC(=O)C4CC4)cc3CC(=O)N([C@@H](C)CO)C[C@H]2C)cc1	inactive
C[C@H]1CN([C@@H](C)CO)C(=O)c2cccc(NC(=O)C3CCOCC3)c2O[C@H]1CN(C)S(=O)(=O)c1ccccc1	inactive
C[C@@H]1CN([C@H](C)CO)C(=O)c2cc(NC(=O)C3CCCCC3)ccc2O[C@@H](C)CCCCO[C@H]1CN(C)Cc1ccncc1	inactive
CC(C)NC(=O)Nc1ccc2c(c1)C(=O)N([C@H](C)CO)C[C@@H](C)[C@H](CN(C)Cc1ccc(C(=O)O)cc1)O2	inactive
CC(C)NC(=O)Nc1ccc2c(c1)CC(=O)N([C@H](C)CO)C[C@H](C)[C@H](CN(C)S(=O)(=O)c1ccc(F)cc1)O2	inactive
C[C@@H]1CCCCO[C@@H](CN(C)Cc2ccccc2)[C@@H](C)CN([C@H](C)CO)C(=O)c2cc(NC(=O)NC3CCCCC3)ccc2O1	inactive
C[C@@H]1CN([C@@H](C)CO)C(=O)c2cc(NS(=O)(=O)c3ccc(F)cc3)ccc2O[C@@H](C)CCCCO[C@H]1CN(C)C(=O)C1CCCCC1	inactive
Cc1ccc(S(=O)(=O)Nc2ccc3c(c2)C(=O)N([C@H](C)CO)C[C@H](C)[C@H](CN(C)Cc2ccc(C(F)(F)F)cc2)OCCCC[C@H](C)O3)cc1	inactive
C[C@@H]1CN([C@@H](C)CO)C(=O)c2cccc(NS(C)(=O)=O)c2O[C@@H]1CN(C)Cc1ccc(C(F)(F)F)cc1	inactive
CCCCN1CC=C[C@@]23O[C@@H]4C=CCCOC(=O)[C@@H]4[C@H]2C(=O)N([C@@H](C)CO)[C@@H]3C1=O	inactive
CNC(=O)C[C@H]1CC[C@@H]2[C@H](COC[C@@H](O)CN2C(=O)c2ccccn2)O1	inactive
CS(=O)(=O)c1ccc(C(O)C(CO)NC(=O)C(Cl)Cl)cc1 (stereo not given)	inactive
COc1ccc(S(=O)(=O)N(C)C[C@@H]2Oc3ncc(C#CCN(C)C)cc3C(=O)N([C@H](C)CO)C[C@@H]2C)cc1	inactive
C=C(C)C1CCC2(CO)CCC3(C)C(CCC4C5(C)CCC(O)C(C)(C)C5CCC43C)C12 (stereo not given)	active
C[C@@H]1CN([C@@H](C)CO)C(=O)c2ccccc2-c2ccccc2CO[C@@H]1CN(C)C(=O)c1cc(Cl)cc(Cl)c1	inactive
CC(C)NC(=O)N(C)C[C@H]1OCCCC[C@@H](C)Oc2ccc(NC(=O)Nc3ccc(C(F)(F)F)cc3)cc2C(=O)N([C@H](C)CO)C[C@@H]1C	inactive

SMILES	cytotoxicity call
NC(=O)c1cc(Cl)ccn1	inactive
CN(Cc1cc(Br)cc(Br)c1N)C1CCCCC1.Cl	inactive
C[C@@H]1CN([C@@H](C)CO)C(=O)c2cc(NS(=O)(=O)c3cn(C)cn3)ccc2O[C@@H]1CN(C)CC1CC1	inactive
C[C@@H]1CN([C@@H](C)CO)C(=O)c2cc(NC(=O)Nc3cccc4ccccc34)ccc2O[C@H]1CN(C)Cc1ccncc1	inactive
C[C@@H]1CN([C@@H](C)CO)C(=O)c2cc(NS(=O)(=O)c3cccs3)ccc2O[C@@H]1CN(C)S(=O)(=O)c1cccs1	inactive
C[C@@H]1CN([C@@H](C)CO)C(=O)Cc2cc(NC(=O)Nc3ccc4c(c3)OCO4)ccc2O[C@H]1CN(C)Cc1ccc(Cl)c(Cl)c1	active
CC(C)C(=O)NS(=O)(=O)c1ccc(N)cc1	inactive
C[C@H]1CCCCO[C@H](CN(C)S(=O)(=O)c2ccc(F)cc2)[C@@H](C)CN([C@@H](C)CO)C(=O)c2cc(NS(=O)(=O)c3ccc(Cl)cc3)ccc2O1	active
CCc1ccc(/C=C2\SC(=O)N(CCCCCCNC(=O)c3ccccc3Nc3ccc([N+](=O)[O-])c4nonc34)C2=O)cc1	active
COc1ccc(S(=O)(=O)N(C)C[C@@H]2Oc3ccc(NS(=O)(=O)c4cn(C)cn4)cc3C(=O)N([C@H](C)CO)C[C@@H]2C)cc1	inactive
C[C@@H]1CCCCO[C@H](CN(C)C(=O)Nc2ccc(F)cc2)[C@H](C)CN([C@@H](C)CO)C(=O)c2cc(NC(=O)C3CCCCC3)ccc2O1	inactive
C[C@H](CO)N1C[C@H](C)[C@@H](CN(C)S(=O)(=O)c2ccccc2)Oc2cc(C#Cc3ccncc3)ccc2S1(=O)=O	active
C[C@@H]1CN([C@H](C)CO)C(=O)c2cc(NS(=O)(=O)c3cn(C)cn3)ccc2O[C@@H](C)CCCCO[C@@H]1CN(C)S(=O)(=O)c1cccs1	inactive
O=c1oc2c(O)c(O)cc3c(=O)oc4c(O)c(O)cc1c4c23	active
NCCCC[C@@H](N)C(=O)N[C@@H](Cc1c[nH]c2ccccc12)C(=O)N[C@@H](CCCCN)C(=O)O	inactive
NCCC[C@H](NC(=O)[C@@H]1CCCN1C(=O)[C@@H]1CSSC[C@H](N)C(=O)N[C@@H](Cc2ccc(O)cc2)C(=O)N[C@@H](Cc2ccccc2)C(=O)N[C@@H](CCC(N)=O)C(=O)N[C@@H](CC(N)=O)C(=O)N1)C(=O)NCC(N)=O	active
C[C@H]1CN([C@@H](C)CO)C(=O)Cc2cc(NS(=O)(=O)c3ccc(F)cc3)ccc2O[C@H]1CN(C)S(=O)(=O)c1cccs1	inactive
C[C@H]1CN([C@@H](C)CO)C(=O)c2cc(C#CCN(C)C)cnc2O[C@H]1CN(C)S(=O)(=O)c1cn(C)cn1	inactive
N[C@@H](C(=O)O)c1ccc(O)cc1	inactive
C[C@H]1CN([C@@H](C)CO)C(=O)Cc2cc(NC(=O)Nc3ccc(C(F)(F)F)cc3)ccc2O[C@H]1CN(C)C(=O)Nc1ccc(C(F)(F)F)cc1	active
Cc1noc(C)c1NC(=O)Nc1ccc2c(c1)C(=O)N([C@H](C)CO)C[C@@H](C)[C@H](CN(C)C(=O)Nc1ccc(C(F)(F)F)cc1)OCCCC[C@@H](C)O2	inactive
CC(C)[C@@H](CC[C@@H](C)[C@H]1CC[C@H]2[C@@H]3[C@H](O)C[C@H]4C[C@@H](NCCCNCCCCNCCCN)CC[C@]4(C)[C@H]3CC[C@]12C)OS(=O)(=O)O	active
CCC1OC(=O)CC(O)C(C)C(OC2OC(C)C(O)C(N(C)C)C2O)C(CCN2CC(C)CC(C)C2)CC(C)C(=O)C=CC(C)=CC1COC1OC(C)C(O)C(OC)C1OC (stereo not given)	active

SMILES	cytotoxicity call
NC[C@H]1OB(O)c2c(OCCCO)cccc21	inactive
COc1ccc(-c2cnc3c(c2)C(=O)N([C@H](C)CO)C[C@@H](C)[C@H](CN(C)C(=O)C2CCOCC2)O3)cc1	inactive
C[C@@H]1CCCCO[C@@H](CN(C)C(=O)Cc2ccccc2)[C@@H](C)CN([C@@H](C)CO)C(=O)c2cc(NC(=O)Nc3ccc(F)cc3)ccc2O1	inactive
C[C@H](CO)N1C[C@H](C)[C@H](CN(C)Cc2ccncc2)Oc2ccc(NS(=O)(=O)c3cccs3)cc2C1=O	inactive
C[C@@H]1CCCCO[C@@H](CN(C)Cc2ccc(Cl)c(Cl)c2)[C@H](C)CN([C@@H](C)CO)C(=O)c2cc(NC(=O)Nc3ccc4c(c3)OCO4)ccc2O1	inactive
C[C@@H]1CN([C@@H](C)CO)C(=O)c2cc(NC(=O)Nc3cccc4ccccc34)ccc2O[C@@H](C)CCCCO[C@H]1CN(C)Cc1ccc2c(c1)OCO2	active
COc1ccc(S(=O)(=O)N2C[C@@H](O)COC[C@@H]3O[C@H](CC(=O)NCCCN(C)C)CC[C@H]32)cc1	inactive
C[C@@H]1CN([C@H](C)CO)C(=O)c2c(c3ccccc3n2C)-c2ccccc2CO[C@@H]1CN(C)S(=O)(=O)c1cn(C)cn1	inactive
Cc1noc(C)c1NC(=O)N(C)C[C@H]1Oc2c(NS(=O)(=O)c3c(C)noc3C)cccc2C(=O)N([C@@H](C)CO)C[C@H]1C	inactive
COc1cccc(-n2cc(C(=O)NO)nn2)c1	inactive
O=c1[nH]snc1N1CCCCC1	inactive
COc1ccc(CN(C)C[C@H]2OCCCC[C@@H](C)Oc3ccc(NC(=O)Nc4ccccc4)cc3C(=O)N([C@@H](C)CO)C[C@H]2C)cc1	active
O=C(C[C@@H]1C=C[C@@H](NS(=O)(=O)c2ccccc2)[C@H](CO)O1)NCc1ccncn1	inactive
C[C@H](CO)N1C[C@H](C)[C@H](CN(C)C(=O)Nc2ccc3c(c2)OCO3)Oc2ccc(N(C)C)cc2CC1=O	inactive
C[C@@H]1CCCCO[C@@H](CN(C)Cc2ccc(Cl)c(Cl)c2)[C@H](C)CN([C@@H](C)CO)C(=O)c2cc(NS(=O)(=O)c3cccs3)ccc2O1	inactive
C[C@@H]1CCCCO[C@@H](CN(C)S(=O)(=O)c2cccs2)[C@@H](C)CN([C@H](C)CO)C(=O)c2cc(NS(=O)(=O)c3cn(C)cn3)ccc2O1	inactive
CC(C)(C)CC(C)(C)c1ccc(O)c(Cc2ccc(Cl)cc2Cl)c1	active
COc1cccc(S(=O)(=O)N2C[C@H](O)COC[C@H]3O[C@@H](CC(=O)N4CCN(c5ccccc5)CC4)CC[C@@H]32)c1	inactive
C[C@H]1CN([C@@H](C)CO)C(=O)c2cccc(NC(=O)C3CCCCC3)c2O[C@H]1CN(C)Cc1ccc(-c2ccccc2)cc1	inactive
Cc1ccc(S(=O)(=O)Nc2ccc3c(c2)CC(=O)N([C@@H](C)CO)C[C@@H](C)[C@@H](CN(C)Cc2ccc(Cl)c(Cl)c2)O3)cc1	active
C[C@H](CO)N1C[C@H](C)[C@H](CN(C)C(=O)Nc2ccc(C(F)(F)F)cc2)Oc2ccc(NC(=O)Nc3cccc4ccccc34)cc2CC1=O	inactive
C[C@@H]1CN([C@@H](C)CO)C(=O)Cc2cc(NC(=O)Cn3cnnn3)ccc2O[C@@H]1CN(C)S(=O)(=O)c1cn(C)cn1	inactive
